Assay outcomes (PubChem BioAssay)
Most compounds without a hit are left out; they make up all but 6.8% or so of the library.
PINK1 expr mod: A Quantitative High throughput Screen to Identify Chemical Modulators of PINK1 Expression; PINK1 immunofluorescence, high-content cytometry, 24 h; Potency, µM (titrated, usually from 76.6 µM), for inactives: at the highest dose activation (PINK1 increase), most hits filed as activators; hit rate 0.2% among 410,000; active = well fitted activation curve with a large enough effect; inconclusive = small, poorly fitted or top-dose-only effect; cell line not stated here; note: % of control where 0% means no effect; nearly all actives have a fitted effect of over 65% in size
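Stable cell line, 250 cells/well, 12 h attachment; compounds pinned at 5 concentrations, 24 h; CCCP control. Fixed with nuclear dye, primary antibodies 12 h at 10 degrees C, secondary plus cell stain; laser-scanning cytometer read.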
TSG101-PTAP inh: qHTS Assay for Iinhibitors of HIV-1 Budding by Blocking the Interaction of PTAP/TSG101. Tumor susceptibility gene 101 protein (Homo sapiens), Q99816. Fluorescence polarization, FITC-PTAP peptide / Tsg101 binding. Potency, µM (doses to about 115 µM), inactives show at the highest dose activity change, negative = inhibition, hits mostly inhibitors. 340,000 tested, under 10 active; active = well fitted inhibition curve with a large enough effect in the main read-out, with a control signal flat, not every such curve was filed as active; inconclusive = small, poorly fitted or top-dose-only effect, or effect the other way, or a change in a side signal; inactive = no such curve, though single readings can be large or run the other way; note: % of control where 0% means no effect
Target sequence (Q99816 whole entry, looked up): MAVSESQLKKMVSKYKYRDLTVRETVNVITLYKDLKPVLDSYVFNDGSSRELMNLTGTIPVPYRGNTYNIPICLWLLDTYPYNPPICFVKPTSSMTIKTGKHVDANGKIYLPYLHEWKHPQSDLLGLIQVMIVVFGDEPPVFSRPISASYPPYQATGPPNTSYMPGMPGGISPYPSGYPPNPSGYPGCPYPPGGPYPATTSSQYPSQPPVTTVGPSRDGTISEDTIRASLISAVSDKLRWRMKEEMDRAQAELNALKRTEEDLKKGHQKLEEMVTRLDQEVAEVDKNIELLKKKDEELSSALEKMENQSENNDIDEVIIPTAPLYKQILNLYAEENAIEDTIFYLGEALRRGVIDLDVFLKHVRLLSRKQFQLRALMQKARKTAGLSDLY
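Compounds were pin-transferred onto Tsg101 binding domain (10 uM final) in HEPES pH 7.5 buffer, then FITC-PTAP peptide was added at 50 nM final. After 20 min at RT, polarization reported peptide displacement across a qHTS concentration series.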
KB-V1 cytotox: qHTS assay for MDR1-selective chemotherapeutics: Primary screen using the drug-selected MDR subline cells KB-V1. AID 1347076, 2019. KB-V1 MDR cells viability, CellTiter-Glo, 72 h. hit rate 3.4% among 400,000. Potency, µM (titrated, usually from 46.1 µM), actives largely listed as cytotoxic; note: % is set by controls: 0 for no effect and ±100 for the full control effect; nearly all actives have a fitted effect of over 60% in size
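qHTS viability screen in drug-selected KB-V1 MDR cells: 72 h compound treatment at 37 degrees C, ATP luminescence end point.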
MCF10A rerep: A quantitative high throughput screen for small molecules that induce DNA re-replication in MCF 10a normal breast cells | MCF 10A DNA re-replication, Hoechst nuclear intensity, 48 h | Potency, µM (top dose mostly 46.1 µM), inactives show at the highest dose activity, positive = re-replication, most hits filed as activators | hit rate 2.9% among 350,000 | AID 624296, 2012; note: % of control where 0% means no effect; nearly all actives have a fitted effect of over 50% in size
SW480 rerep: A quantitative high throughput screen for small molecules that induce DNA re-replication in SW480 colon adenocarcinoma cells. SW480 DNA re-replication, Hoechst DNA content imaging, 48 h. hit rate 1.8% among 340,000. Potency, µM (doses to about 46.1 µM), without a hit: top-dose re-replication activation, usual class: activators; note: % of control where 0% means no effect; nearly all actives have a fitted effect of over 55% in size
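Per well, 250 cells were exposed to pinned compound for 48 hr. Nuclear DNA was visualised with Hoechst (40 min, 37 C) and total object intensity recorded by fluorescence scanning.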
KB-3-1 cytotox: qHTS assay for MDR1-selective chemotherapeutics: Primary screen using the parental adenocarcinoma cell KB-3-1. KB-3-1 viability, CellTiter-Glo ATP luminescence, 72 h. Potency, µM (highest dose often 46.1 µM), actives largely listed as cytotoxic. hit rate 1.4% among 400,000. AID 1347075, 2019; note: % is set by controls: 0 for no effect and ±100 for the full control effect; nearly all actives have a fitted effect of over 60% in size
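72 h, 37 °C compound treatment of KB-3-1 parental cells; CellTiter-Glo added, 10 min, luminescence read. Data corrected against DMSO-only plates and normalized before curve fitting.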
* marks the source's active call; other numbers are inactive results; i = inactive; ? = inconclusive; / = no result shown; ! = not confirmed by another sample; [ ] = dose if it differs, or a comment. Unless noted, calls come from the whole dose curve; as a rule, active = well fitted curve in the direction sought with a large enough effect; inconclusive = small, poorly fitted or top-dose-only effect, or another doubt; inactive = no such curve, though single readings can be large; an effect the other way counts as inactive or inconclusive. Potency is the fitted concentration of half-maximal effect.

SMILES	PINK1 expr mod	TSG101-PTAP inh	KB-V1 cytotox	MCF10A rerep	SW480 rerep	KB-3-1 cytotox
COc1ccc2nc(NN=C(C)c3ccccn3)cc(C)c2c1	-7%	-1%	1.2µM*	?	?	?
Cc1cc(C(=O)COC(=O)c2ccco2)c(C)n1Cc1ccco1	0%	-1%	i	8%	?	i
CN(c1ncnc2c1c(-c1ccccc1)cn2-c1cccc(Cl)c1)C1CCCCC1	4%	/	/	/	/	/
O=C(Nc1cccc(Cl)c1)c1ccc2nc(Cc3ccccc3)oc2c1	-2%	/	?	/	/	15µM*
COc1ccc(CN(Cc2ccccc2)C(=O)c2cccc(C#N)c2)cc1COc1ccc(NC(C)=O)cc1	1%	/	/	/	/	/
CCOC(=O)CNC(=O)C1CCCN(c2ncccn2)C1 (stereo not given)	7%[38.3 µM]	/	i	17%	0.26µM*	i
Cc1cc2c(cc1C)-n1nnnc1C(N1CCN(C(=O)OCc3ccccc3)CC1)C(=O)N2 (stereo not given)	/	/	18µM*	/	/	?
O=C(Cc1ccc2c(c1)OCCO2)N1CCN(S(=O)(=O)c2ccccc2C(F)(F)F)CC1	-1%	1%	21µM*	16%	2%	i
COc1cccc(-n2c(-c3ccccc3)c[nH]c2=S)c1	0%	-4%	i	3%	-5%	i
CCOC(=O)C1CCCN(S(=O)(=O)c2ccc3c4c(cccc24)C(=O)N3CC)C1 (stereo not given)	6%	-5%	i	15%	7.3µM*	i
Fc1cccc(CSc2nc(NCCc3ccccc3)c3ccccc3n2)c1	1%	/	/	/	/	/
CC(=O)C1=C(C)OC(N)=C(C#N)C1c1cccc([N+](=O)[O-])c1 (stereo not given)	0%	1%	i	-6%	0%	i
CN(C)c1cccc(-c2nc(N3CCC(C(N)=O)CC3)ncc2F)c1	/	/	i	/	/	i
O=C(C[C@H]1C(=O)N(CCc2ccccc2)C[C@@H]1Cc1ccccc1)Nc1ccccc1	18%	2%	21µM*!	3%	-15%	?
O=Cc1sc(=O)n(Cc2cccc(C(=O)O)c2)c1Cl	0%	-2%	i	29µM*	4%	i
COc1ccc(-c2nnc(CSc3nc4ccccc4c(=O)n3C)o2)cc1OC	-2%[38.3 µM]	-5%	3.7µM*	12%	-2%	i
O=C1C=C(c2ccccc2)CC(c2cccs2)C1n1cnc([N+](=O)[O-])c1 (stereo not given)	5%	-4%	i	2%	-5%	i
COc1ccccc1N(C)S(=O)(=O)c1ccc(C(=O)Nc2nccs2)cc1	3%	0%	i	10%	-9%	i
CCc1ccc(-c2cc(C)no2)cc1S(=O)(=O)Nc1ccc(Cl)cn1	0%	-15%	i	-1%	-22%	i
Cc1nnc(SCC(=O)N2c3ccccc3Sc3ccccc32)n1N	4%[38.3 µM]	-2%	i	9.2µM*	23µM*	i
CC(=O)Oc1ccc2c3c(c(=O)oc2c1C)CCCC3	-1%	0%	?	21µM*	-63%	?
Cc1ccc(S(=O)(=O)c2cn(C)c3cc(N4CCCCCC4)c(F)cc3c2=O)cc1	0%	/	i	/	/	i
Cc1cc(C)nc(Nc2ccccc2Cl)n1	2%	0%	i	?	-1%	i
